According to PubChem BioAssay:
Active and inactive are the calls of the source.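 How the source made its calls: active means inhibition above 20% together with a positive visual image hit; inconclusive means visual image hit but inhibition not above 20%; inactive means no visual image hit.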

Assay: inhibitors of TNFa-induced NFkB p65 translocation, primary screen, imaging, HUVEC, MLSMR starter and 10KST1 sets (AID 438);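 further: compound added about 3h40 before a 20 min TNFalpha stimulation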;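 on inhibition: signal is the nuclear over cytoplasmic p65 intensity ratio per well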
Conditions: HUVEC TNFa-induced p65 nuclear translocation; cell count: measured here: nuclei count (cytotoxicity indicator), at 2.08 µM; inhibition: at 2 µM, stronger effect = higher value, 0% TNFa-plus-vehicle, 100% no-TNFa wells

Row | SMILES | cell count | inhibition
1 | CCOC(=O)c1c(-c2cccs2)csc1NC(=O)CCCC(=O)O | 550 | -0.4% (inactive)
2 | Fc1ccc(-c2cnc[nH]2)cc1 | 501 | 0.1% (inactive)
3 | CCOC(=O)c1[nH]c2ccc(Br)cc2c1NC(=O)CNC | 737 | 5.1% (inactive)
4 | COc1ccc(C2(CN(C(C)=O)C(C)=O)CCCC2)cc1OC | 676 | -6.2% (inactive)
5 | COc1ccccc1C1C(C#N)=C(N)Oc2cc(C)n(Cc3ccccn3)c(=O)c21 (stereo not drawn) | 679 | -2.4% (inactive)
6 | Cc1ccc(C(=O)/C=C/Nc2cccc(O)c2)cc1 | 368 | -4.7% (inactive)
7 | O=C(C1CC1(c1ccccc1)c1ccccc1)N1CCOCC1 (stereo not drawn) | 402 | -6.3% (inactive)
8 | COC(=O)CNC(=O)c1c(C)cc(=O)oc1C | 481 | 1.6% (inactive)
9 | COc1ccc(CCn2c(=N)c(C(=O)NCc3ccco3)cc3c(=O)n4ccccc4nc32)cc1 | 496 | -4.9% (inactive)
10 | Nc1nc(NC(=O)c2cccs2)nn1-c1ccccc1 | 647 | -6.2% (inactive)
11 | Cc1c(O)c(CN2CCCC(C)C2)cc2c3c(c(=O)oc12)CCC3 (stereo not drawn) | 695 | -6.3% (inactive)
12 | COc1ccc(CCn2c(=N)c(C#N)cc3c(=O)n4ccccc4nc32)cc1 | 529 | 1.4% (inactive)
13 | Cn1c(SCC(=O)N2CCOCC2)nnc1-c1cccc(NC(=O)c2ccccc2F)c1 | 576 | -2.8% (inactive)
14 | O=C(NC1CCS(=O)(=O)C1)c1c(NC(=O)C2COc3ccccc3O2)sc2c1CCCC2 (stereo not drawn) | 657 | -7% (inactive)
15 | COC(=O)C(NC(C)=O)(Nc1nc2ccc(S(C)(=O)=O)cc2s1)C(F)(F)F (stereo not drawn) | 473 | -7.9% (inactive)
16 | COc1ccc2c(c1)C1(C)CC(C)(C)N2C(=O)N1c1ccccc1 (stereo not drawn) | 585 | -8.2% (inactive)
17 | CCCCCn1c2nc3ccccc3nc2c2c(=O)n(CC(C)C)cnc21 | 641 | -4.1% (inactive)
18 | Nc1nnnn1/N=C/c1ccccn1 | 568 | -2.8% (inactive)
19 | Cc1nnc2n(-c3ccccc3)c(=O)c3c4c(sc3n12)CCCC4 | 661 | -4.7% (inactive)
20 | CCc1nc2sc3c(c2c(=O)o1)CCCC3 | 736 | -8.2% (inactive)

Row | SMILES | cell count | inhibition
21 | CCOC(=O)CNC(=O)Nc1ccccc1C(=O)OC | 676 | -2.9% (inactive)
22 | COc1ccc(C(=O)NCCCCCC(=O)O)cc1OC | 687 | -15.7% (inactive)
23 | CCOC(=O)C1=C(CSc2nc(C)cc(C)c2C#N)OC(N)=C(C#N)C1c1cccs1 (stereo not drawn) | 502 | 7.3% (inactive)
24 | COc1cc(NC(=O)NC(C)(C(F)(F)F)C(F)(F)F)cc(OC)c1OC | 664 | -5.8% (inactive)
25 | COC(=O)C(NC(C)=O)(Nc1ccccn1)C(F)(F)F (stereo not drawn) | 499 | -0.5% (inactive)
26 | CC1(C)CNC(=O)c2sc(N3CCOCC3)nc2C1 | 330 | -0.5% (inactive)
27 | CCOC(=O)c1ccc(CC2S/C(=C(\C#N)C(C)=O)NC2=O)cc1 (stereo not drawn) | 508 | -6.4% (inactive)
28 | CC(=Nc1cccc(O)c1)c1sc2ccccc2c1O | 745 | -2.4% (inactive)
29 | COc1cccc(N2C(=O)C(O)=C(C(C)=O)C2c2ccc(OC)c(OC)c2)c1 (stereo not drawn) | 652 | -3.8% (inactive)
30 | O=S(=O)(c1ccc2ccccc2c1)N(CC(O)CN1CCOCC1)c1ccccc1 (stereo not drawn) | 576 | -8.7% (inactive)
31 | Cc1c(O)c(CN2CCCCC2)cc2c3c(c(=O)oc12)CCC3 | 706 | -5.5% (inactive)
32 | O=S(=O)(NCc1cccnc1)c1cccc2nsnc12 | 643 | -2.6% (inactive)
33 | Cc1cc(O)c(C(C)C)cc1N=C1CSC(=O)N1 | 428 | -5.3% (inactive)
34 | Cc1nc2sc(C#N)c(N)c2c2c1CCCC2 | 603 | 0.2% (inactive)
35 | N#C/C(C(=O)N1CCOCC1)=C1/SC(Cc2ccccc2)C(=O)N1c1ccccc1 (stereo not drawn) | 520 | -7.6% (inactive)
36 | CN(CC(O)COc1ccc(OCC(O)CN(C)C2CCCCC2)cc1)C1CCCCC1 (stereo not drawn) | 605 | -1.3% (inactive)
37 | Cn1c(=O)[nH]c(=O)c2c1nc(N(CCO)Cc1ccccc1)n2Cc1ccccc1Cl | 650 | 4.6% (inactive)
38 | Cc1nn(-c2ccccc2)c2c1C(=O)NC(=O)C(C)(C)C2 | 526 | 2.2% (inactive)
39 | Cc1ccc(-n2ncc3c(N4CCN(c5ccccc5)CC4)ncnc32)c(C)c1 | 600 | -15.9% (inactive)
